Assay results: PubChem BioAssay (NCATS)
Inconclusive results are not listed. Values without a mark were called inactive. The call rests on the fitted dose curve; in most records, active means well fitted cell-killing curve with a large enough effect; inconclusive means small, poorly fitted or top-dose-only effect, or effect the other way; inactive means no such curve, though single readings can be large or run the other way.

Assay: Cell Viability - LYMP2-004 (AID 966);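 further: cells exposed to compound for 24 h; plate controls were DMSO only for no effect and tetraoctylammonium bromide control for full effect; nearly all actives have a fitted effect of over 65% in size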
Settings: LYMP2-004 lymphoblastoid cell viability, qHTS; series mostly up to 92.2 µM; activity change, negative = cytotoxicity: at the top concentration
Description: NIH Chemical Genomics Center [NCGC]
NIH Molecular Libraries Screening Centers Network [MLSCN]
National Institutes of Environmental Health Sciences [NIEHS]
National Toxicology Program [NTP]
We have developed a 1536-well cell-based assay for quantitative high throughput screening (qHTS) against a number of cell lines to determine in vitro cytotoxicity of small molecules. This particular assay uses a human lymphoblastoid cell line (LYMP2-004) purchased from Coriell Institute for Medical Research.
NCGC Assay Protocol Summary:
The CellTiter-Glo luminescent cell viability assay (Promega) is a homogeneous method to measure the number of viable cells in culture. The end point readout of this assay is based on quantitation of intracellular ATP, an indicator of metabolic activity, using the luciferase reaction. Luciferase catalyzes the oxidation of beetle Luciferin to oxyluciferin and light in the presence of ATP. The luminescent signal is proportional to amount of ATP present.
Using the CellTiter-Glo luminescent cell viability assay, the amount of cellular ATP was measured in the lymphoblastoid cell line with complete culture medium following compound treatment for 24 hours. The assay was performed in opaque white Kalypsys 1536-well plates. In the screen, tetraoctylammonium bromide was used as positive control. Library compounds were measured for their ability to cause acute toxicity in the cell line, as reflected by a decrease in intracellular ATP levels, in a concentration-dependent manner. […] AC50 values were determined from concentration-response data modeled with the standard Hill equation.
qHTS protocol for CellTiter Glo lymphoblastoid cellular assay
[Step] [Parameter] [Value] [Description]
1. Reagent; 5 uL; 2500 lymphoblastoid cells/well
2. Time; 5 hr; 37 C incubation
4. Controls; 23 nL; Tetraoctylammonium bromide 6.4pM to 92 uM
5. Time; 24 hr; 37 C incubation
6. Reagent; 5 uL; CellTiter Glo reagent
7. Time; 30 min; Room Temperature
8. Detection; Luminescence; Viewlux plate reader
Keywords: cell viability, cytotoxicity, lymphoblastoid cell line, luminescence, NTPHTS, NTPHTS_NCGC, NIEHS, DSSTox, MLSMR, MLSCN, NIH Roadmap, qHTS, NCGC

Row | SMILES | activity change, negative = cytotoxicity [%]
1 | CC(=O)OCC(COC(C)=O)OC(C)=O | 9.98
2 | CCN(CC)C(=O)c1cccc(C)c1 | -6.04
3 | Nc1ccc(S(=O)(=O)c2ccc(N)cc2)cc1 | -4.17
4 | O=C(c1ccccc1)C(O)c1ccccc1 (configuration not stated) | 24.4
5 | CC(=O)Nc1cccc(O)c1 | 14.7
6 | CCCC(O)C(CC)CO (configuration not stated) | -1.29
7 | CC(=O)Nc1ccc(C(=O)O)cc1 | 11.4
8 | CCCCCCCC(=O)OCC(COC(=O)CCCCCCC)OC(=O)CCCCCCC | 8.74
9 | FC(F)(F)C(Cl)Br (configuration not stated) | 19.5
10 | CCCCOC(=O)c1ccc(N)cc1 | -2.84
11 | Cc1cc(C)nc(NS(=O)(=O)c2ccc(N)cc2)n1 | -2.91
12 | CCCCCC(N)=O | 22.5
13 | O=C(O)CCCCC1CCSS1 (configuration not stated) | -22
14 | Cc1c(N(C)C)c(=O)n(-c2ccccc2)n1C | 2.98
15 | CC(=O)NS(=O)(=O)c1ccc(N)cc1 | 0.0664
16 | C=CCNC(N)=S | -9.53
17 | CC1CC(OC(=O)c2ccccc2O)CC(C)(C)C1 (configuration not stated) | -0.626
18 | Cc1cc(=O)[nH]c(=S)[nH]1 | -9.64
19 | O=C1c2cccc(O)c2C(=O)c2c(O)cccc21 | -23.4
20 | COc1ccc(O)cc1 | 13.3
21 | CC(=O)Nc1ccccc1 | -2.69
22 | O=C1C(c2[nH]c3ccccc3c2O)=Nc2ccccc21 | 5.25
